Screening results: PubChem, National Center for Advancing Translational Sciences (NCATS)
KAT2A inh: qHTS Assay for Inhibitors of GCN5L2 | Potency, µM (doses to about 58.9 µM), most hits filed as inhibitors | GCN5L2 HAT assay, ThioGlo1 CoA-SH fluorescence | hit rate 0.21% among 390,000 | Histone acetyltransferase KAT2A (Homo sapiens), Q92830
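Preincubate 20nM GCN5L2 with compound 15 min, RT → add 50uM ThioGlo1 + 75uM H3(1-25) + 70uM acetyl-CoA → read fluorescence 0 and 20 min. Primary qHTS; fluorescent artifacts likely.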
ALOX12 inh: Primary qHTS assay for inhibitors of human arachidonate 12S-lipoxygenase (ALOX12): Round 2 | hit rate 1.1% among 580,000 | Potency, µM (highest dose often 108 µM), hits mostly inhibitors | Polyunsaturated fatty acid lipoxygenase ALOX12 (Homo sapiens), P18054 | purified 12hLO, xylenol orange hydroperoxide absorbance
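Purified human 12hLO (150 nM final) in 25 mM Hepes, 0.01% Triton X-100, pH 7.0 was preincubated 15 min at room temperature with compound. Then 40 uM arachidonic acid was added, 30 min. Hydroperoxide was read by Fe-XO absorbance ratio 573/405 nm.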
PLK1 PBD block: qHTS for Inhibitors of PLK1-PDB (polo-like kinase 1 - polo-box domain): Primary Screen; Potency, µM, hits mostly inhibitors; AID 720504, 2013; Serine/threonine-protein kinase PLK1 (Homo sapiens), P53350; Plk1 PBD binding of FITC phosphopeptide, fluorescence polarization; hit rate 2.8% among 360,000; further: series mostly up to about 57 µM; nearly all actives have a fitted effect of over 65% in size
VDR inh: Inhibitors of the vitamin D receptor (VDR): qHTS. Vitamin D3 receptor (Homo sapiens), P11473. VDR-SRC2-3 peptide fluorescence polarization, 2 h. Potency, µM, hits mostly inhibitors. hit rate 0.93% among 400,000
Target sequence (P11473 whole entry, looked up): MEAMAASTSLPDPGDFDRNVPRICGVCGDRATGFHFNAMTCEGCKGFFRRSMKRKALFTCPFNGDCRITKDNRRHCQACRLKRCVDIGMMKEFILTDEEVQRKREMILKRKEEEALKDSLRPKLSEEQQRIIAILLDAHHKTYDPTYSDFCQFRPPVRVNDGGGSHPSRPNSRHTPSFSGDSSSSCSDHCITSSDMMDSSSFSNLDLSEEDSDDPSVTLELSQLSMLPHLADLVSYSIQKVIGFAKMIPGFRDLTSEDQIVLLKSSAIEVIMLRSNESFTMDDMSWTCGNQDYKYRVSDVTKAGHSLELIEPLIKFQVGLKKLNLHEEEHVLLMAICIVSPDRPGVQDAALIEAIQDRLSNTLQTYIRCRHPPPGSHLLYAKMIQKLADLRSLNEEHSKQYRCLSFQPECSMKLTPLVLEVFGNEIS
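Signal is fluorescence polarization, reporting how far test compounds block the interaction of VDR with the SRC2-3 coregulator peptide after a 2 h room-temperature incubation.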
A number is an active result; i = inactive; ? = inconclusive; nt = no result given; ! = not confirmed by another sample. A selection: hits, their analogues and other compounds. The true share with any hit is near 3%. The call rests on the fitted dose curve; in most records, active means well fitted curve in the direction sought with a large enough effect; inconclusive means small, poorly fitted or top-dose-only effect, or another doubt; inactive means no such curve, though single readings can be large; an effect the other way counts as inactive or inconclusive.

SMILES | KAT2A inh | ALOX12 inh | PLK1 PBD block | VDR inh
O=C(CSc1cccc[n+]1[O-])CSc1cccc[n+]1[O-] | i | i | i | i
CCOC(=O)C1(Cc2cccc(OC)c2)CCCN(C(=O)CSc2ccncc2)C1 (stereo not drawn) | nt | i | nt | nt
CN(C)c1nccc(N(Cc2ccccc2)Cc2ccccc2)c1C#N | i | 3.2µM | i | i
C[n+]1c2n(c3ccccc31)N=C(c1cc(C(C)(C)C)c(O)c(C(C)(C)C)c1)CS2 | i | 28.2µM | i | i
CCOc1ccccc1C=Nc1ccccc1C(=O)Nc1ccccc1 | i | i | i | 25µM
O=C(Nc1ccc(F)cc1)c1ccc(Cn2nc(N3CCN(c4ccccc4)CC3)ccc2=O)o1 | i | ? | nt | i
C[C@@]12C(=O)Nc3ccc(F)cc3C(=O)N1[C@H]1c3ccccc3OC[C@@H]1[C@@H]2c1ccccc1 | i | nt | 23.8µM | i
CC(C)Oc1ccc(CNCC2(O)CCOC(C)(C)C2)cc1 (stereo not drawn) | i | ? | 29.9µM | i
COC(=O)c1cc(=O)nc2sc(-c3ccc(F)cc3)nn12 | i | nt | 6.7µM | 44.7µM
CC(=O)N(CCCNC(=O)c1nn(C)c(=O)c2ccccc12)C(C)C | nt | i | nt | nt
COc1ccc(OCc2nn3c(-c4ccco4)nnc3s2)cc1 | i | i | i | i
O=C(CCCC(=O)NCc1ccc(F)cc1)NCc1ccc(F)cc1 | i | i | 24µM | i
Cc1cccc(-c2nsc(SCC(=O)c3ccc(Cl)cc3)n2)c1 | i | i | 17µM | i
O=C(Nc1cnc(-c2ccc(Cl)cc2)nc1)C1CCC1 | nt | i | nt | nt
CCn1cc[n+](C)c1P(c1ccccc1)c1ccccc1 | i | 39.8µM | i | i
COc1ccc(NC(=O)c2ccccc2SC)cc1 | i | i | i | i
O=C(CCCC(=O)NCc1ccccc1)NCc1ccccc1 | i | i | i | i
Cc1ccc(NC(=S)N2CCN(C(=O)c3ccccc3)CC2)c(C)c1 | i | i | 27µM | i
COC(=O)CSC1=C(C#N)C(=O)NC2(CCCCC2)S1 | ? | ? | i | ?
Cc1ccc(OC(C)C(=O)Nc2ccc3oc(C)nc3c2)cc1 (stereo not drawn) | nt | i | nt | nt
C=CCNC(=O)C1CC1(c1cccc(C)c1)c1cccc(C)c1 (stereo not drawn) | nt | i | i | i
COC(=O)c1c(NS(=O)(=O)Cc2ccccc2)sc2c1CCCC2 | i | i | ? | i
CC(C)(C)c1ccc(OCc2nn3c(CN4CCCCC4)nnc3s2)cc1 | nt | i | nt | nt
COc1ccc(-c2n[nH]c(=S)n2-c2ccccc2C)cc1OC | i | ? | i | i
O=C(CN1CCCC1)Nc1ccc(Cl)cc1C(F)(F)F | i | i | 24µM | i
SMILES | KAT2A inh | ALOX12 inh | PLK1 PBD block | VDR inh
CCOc1ccc(-c2nc(CN3CCCC(O)C3)cs2)cc1OC (stereo not drawn) | nt | i | nt | nt
Cc1ccc(C(NC(=O)N2CCOCC2)C(Cl)(Cl)Cl)cc1F (stereo not drawn) | i | i | 27µM | i
CC1=C(C(=O)N2CCCCC2)C(c2ccc(C)cc2)C2=C(CC(C)(C)CC2=O)N1 (stereo not drawn) | nt | i | nt | nt
C(=N\N=C(c1ccccc1)c1ccccc1)/c1cccs1 | nt | i | nt | nt
Nc1nnnn1/N=C/c1ccccc1 | i | i | i | i
Cc1occc1C(=O)NNC(=O)Nc1ccc(Cl)c(Cl)c1 | i | i | 6.7µM | ?
COc1ccc(NC(=O)C2CCC2)c2cccnc12 | nt | i | nt | nt
CC(NC(=O)C(C)(C)C)C1CC1 (stereo not drawn) | nt | i | nt | nt
O=C(NCc1nnc2ccc(-c3ccccc3)nn12)c1cc(Cl)ccc1F | nt | i | nt | nt
O=C(Nc1cc(S(=O)(=O)Nc2ccc(Cl)cc2)ccc1O)c1ccc(S(=O)(=O)N2CCCCCC2)cc1 | i | i | 12µM | ?
Cc1cc[n+](-c2[nH]c(=O)sc2/C=N/N=C(\[O-])c2ccccc2)cc1 | i | i | i | i
CCCN1C(=O)c2ccccc2NC1c1ccc(Cl)c(Cl)c1 (stereo not drawn) | i | ? | 21µM | ?
CCOC(=O)C1(CC2CCCCO2)CCN(C(=O)Nc2ccc(SC)cc2)CC1 (stereo not drawn) | i | i | i | i
Cc1nc2ccc(C(=O)N3CCCC3CN3CCCC3)cc2nc1C (stereo not drawn) | nt | i | nt | nt
CC(=O)Nc1nc(=S)n(-c2ccccc2)[nH]1 | i | ? | 27µM | i
CCOC(=O)C1(c2ccccc2)SC(C(=O)OCC)(c2ccccc2)S1 (stereo not drawn) | nt | ? | 21.2µM | nt
CN(C)CCCNCC(=O)c1c(-c2ccccc2)n(C)c2ccccc12 | i | ? | i | 79µM
O=C(/C(=C/c1cccnc1)n1ccnc1)c1ccc(Cl)cc1Cl | i | i | ? | 50µM
COc1cc(C(C2C(=O)CC(C)(C)CC2=O)C2C(=O)CC(C)(C)CC2=O)cc(OC)c1OC | i | i | ? | ?
COc1ccccc1N1C(=O)CC(Sc2nccc(C)n2)C1=O (stereo not drawn) | i | i | i | i
Clc1ccccc1CSc1nnc(Cn2cnc3ccccc32)n1-c1ccccc1 | i | i | i | i
N=C1C(c2ccccc2)=C(O)CN1CCO | i | i | 24µM | i
O=C(COc1c(Cl)cccc1Cl)NN1C(=O)CSC1=S | i | i | 19µM | i
CCc1c(CN2CCN(c3ccc(F)cc3)CC2)csc1C | i | 44.7µM! | nt | i
Nc1nc(SCc2ccccc2Cl)ns1 | i | i | 30µM | i
SMILES | KAT2A inh | ALOX12 inh | PLK1 PBD block | VDR inh
COc1cccc(-c2nc(-c3ccccn3)no2)c1OC | i | i | 7.5µM | i
Cc1ccc(S(=O)(=O)NNC(=S)Nc2ccc(Cl)cc2)cc1 | i | i | i | i
Cc1cc(C)c2oc(C(=O)Nc3cccc(Cl)c3C)cc(=O)c2c1 | nt | i | nt | nt
[O-][n+]1ccccc1SSc1cccc[n+]1[O-] | 14µM | ? | nt | 5.6µM
O=C1Nc2ccccc2/C1=C/c1cccnc1 | i | i | 27µM | ?
COc1ccc(/C=C2/C(=O)N(c3ccccc3)N=C2C)cc1OC | i | ? | 2.99µM | i
Cn1nc(C(=O)O)c(=O)n(C)c1=O | nt | i | 27µM | i
Cc1[nH]n(C(N)=S)c(=O)c1N=Nc1ccc2ccccc2c1 | i | ? | i | ?
CC(NC(=O)CSc1nnc(-c2cccnc2)n1-c1ccccc1)c1ccc2c(c1)OCCO2 (stereo not drawn) | nt | i | nt | nt
COc1ccc2c(C)cc(C)nc2n1 | i | i | i | i
COc1ccc(C2C(C(=O)c3ccc(C)o3)=C(O)C(=O)N2c2cc(C)on2)cc1OC (stereo not drawn) | i | ? | i | i
CCN1C(=NCc2cc(OC)c(OC)c(OC)c2)N[C@@H](c2ccccc2)C(C(=O)OC)=C1C | i | nt | 23.8µM | ?
CCCCOc1ccc(Nc2cc(Cl)ccc2C(=O)O)cn1 | i | ? | 24µM | i
Cc1cc(C)cc(C(=O)N2CCN(C(=O)c3cccc4cccnc34)CC2)c1 | nt | i | nt | nt
CC1=C/C(=N\OS(=O)(=O)c2ccccc2)C(C)=CC1=O | i | i | i | i
CNC(=S)NNc1ccccc1[N+](=O)[O-] | i | ? | i | 71µM
